ALDH1A1 block: qHTS Assay for Inhibitors of Aldehyde Dehydrogenase 1 (ALDH1A1); Aldehyde dehydrogenase 1A1 (Homo sapiens), P00352; Purified ALDH1A1, NADH fluorescence, propionaldehyde substrate; Potency, µM (highest dose often 75.3 µM), actives largely listed as inhibitors; hit rate 7.3% among 220,000; AID 1030, 2008
LMNA splice mod: qHTS Assay for Modulators of Lamin A Splicing; HeLa LMNA splicing GFP/RFP minigene ratio, 48 h; Potency, µM (series often up to 46.1 µM), most hits filed as inhibitors; hit rate 0.01% among 200,000; active = well fitted inhibition curve with a large enough effect in the signal ratio, with a control signal flat, not every such curve was filed as active; inconclusive = small, poorly fitted or top-dose-only effect, or effect the other way, or a change in a side signal; the % refers to the signal ratio
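S3 HeLa cells stably expressing lamin A-EGFP splicing minigene plus DsRed2, 600 cells/well, 48 h compound exposure at 37C. Laser-scanning cytometry; analysed as GFP (500-530 nm)/RFP (575-640 nm) total intensity ratio; 0.5% DMSO vehicle.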
PNC assembly inh: High Content Assay for Compounds that inhibit the Assembly of the Perinucleolar Compartment. activity change (PNC), negative = inhibition, % at 10 µM. hit rate 3.1% among 140,000. PC3M PTB-GFP, PNC prevalence imaging, 16 h; stronger effect = lower value;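 active = readout at or below -70, meaning at least 70% loss of cells showing the perinucleolar compartment, a nuclear body marking cancer cells; inconclusive = readout between -30 and a set limit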
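Compounds are pinned in duplicate onto adhered PC3M cells stably expressing GFP-tagged PTB and incubated 16 h at 37 C. Cells are then fixed, nuclei stained with Hoechst, and PNC-positive cells counted.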
HPGD block: qHTS Assay for Inhibitors of HPGD (15-Hydroxyprostaglandin Dehydrogenase) | Potency, µM, most hits filed as inhibitors | purified HPGD, NADH fluorescence kinetic, PGE2 substrate | hit rate 4.3% among 150,000 | 15-hydroxyprostaglandin dehydrogenase [NAD(+)] (Homo sapiens), P15428
Target sequence (P15428 whole entry, looked up): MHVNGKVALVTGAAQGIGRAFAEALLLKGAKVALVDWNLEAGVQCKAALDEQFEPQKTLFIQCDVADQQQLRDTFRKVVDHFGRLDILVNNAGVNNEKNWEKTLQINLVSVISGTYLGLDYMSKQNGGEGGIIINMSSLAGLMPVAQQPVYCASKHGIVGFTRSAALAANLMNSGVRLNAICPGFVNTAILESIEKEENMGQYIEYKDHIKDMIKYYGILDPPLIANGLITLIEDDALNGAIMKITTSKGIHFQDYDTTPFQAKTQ
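20 nM HPGD preincubated 15 min at room temperature with compound in 50 mM Tris-HCl pH 8, 0.01% Tween 20. Started with 1 mM NAD+ and 30 uM prostaglandin E2; NADH fluorescence (360/450 nm) read 5 times over 30-s intervals, last minus first.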
ALOX12 inhib: qHTS Assay for Inhibitors of 12-hLO (12-human lipoxygenase) | Potency, µM (titrated, usually from 57.1 µM), hits mostly inhibitors | AID 1452, 2008 | hit rate 0.12% among 150,000 | Polyunsaturated fatty acid lipoxygenase ALOX12 (Homo sapiens), P18054 | purified 12-hLO, xylenol orange hydroperoxide absorbance; active = well fitted inhibition curve with a large enough effect; inconclusive = small, poorly fitted or top-dose-only effect; also: nearly all actives have a fitted effect of over 55% in size
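Xylenol orange chromogenic assay: hydroperoxide from 12hLO oxidises Fe(II), giving red-shifted Fe(III)-XO absorbance. Conditions: 150 nM enzyme, 40 uM arachidonic acid, 25 mM Hepes pH 7.0, 0.01% Triton X-100, 30 min, room temperature.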
Numbers stand for hits; 0 = inactive; ? = inconclusive; - = no result shown; [ ] = dose if it differs, or a comment. Hits are enriched below; roughly 10% of the tested compounds scored in any of these assays. Unless noted, calls follow the shape of the dose curve; as a rule, active = well fitted inhibition curve with a large enough effect (not every such curve was filed as active); inconclusive = small, poorly fitted or top-dose-only effect, or another doubt; inactive = no such curve, though single readings can be large or run the other way.

SMILES	ALDH1A1 block	LMNA splice mod	PNC assembly inh	HPGD block	ALOX12 inhib
CC1(C)Cc2nc3sc(C(=O)NCCO)c(N)c3cc2CO1	?	0	0	0	0
Cc1ccc(S(=O)(=O)NCCc2ccncc2)cc1	?	0	0	0	0
CCN1CCN(c2ccc([N+](=O)[O-])c(Sc3nc4ccccc4[nH]3)c2)CC1	0	?	?	-	0
COC(C(=O)Nc1ccc(Br)cc1F)c1ccccc1 (stereo unspecified)	10µM	-	-	-	-
C=CCSc1nnc(NC(=O)CSc2nc(CCC)cc(=O)[nH]2)s1	0	?	0	20µM	0
O=C(CSc1nnnn1-c1ccccc1)Nc1ccc(Cl)cc1	?	0	0	0	0
CCCSC1=C(C#N)C(c2ccc(Cl)cc2Cl)CC(=O)N1 (stereo unspecified)	20µM	?	?	31.6µM	?
O=C(CC(=O)c1ccccc1O)c1ccc(F)cc1	0	0	0	18µM	?
CCc1ccc(NC(=O)/C(C#N)=C/c2cc3ccc(C)cc3nc2N2CCOCC2)cc1	0	0	0	0	0
Cc1ccc(S(=O)(=O)NNC(=O)c2ccccc2O)cc1	0	?	0	?	0
O=C(c1csnn1)N1CCC[C@@]2(CCN(Cc3cc(C(F)(F)F)cc(C(F)(F)F)c3)C2)C1	?	-	-	0	0
O=C(CCl)N(c1ccccc1)C1CCCCC1	0.035µM	-	-	-	-
CC(C)NC(=O)N1CCCC2(CCN(S(=O)(=O)c3ccccc3)CC2)C1	0	-	-	0	0
CC(C)[C@H](NS(=O)(=O)c1cccc(Cl)c1)C(=O)OCC(=O)N1CCN(c2ccccc2)CC1	2.5µM	?	0	0	0
COCCNC(=O)c1ccc2ccccc2n1	?	0	?	22µM	0
CC(C)C[C@@H](CC(=O)N[C@@H](CCCN)CC(=O)N[C@@H]1CCNC[C@H]1C(=O)N[C@H](CC(=O)N[C@@H](CCC(=O)O)CC(=O)O)CC(C)C)NC(=O)[C@@H]1CNCC[C@H]1N	?	-	-	0	0
CCCc1noc2c1/C(=N\O)CC(CC(C)SCC)C2 (stereo unspecified)	?	?	?	8.9µM	0
CCOc1c(OC)cccc1C1CC(=O)Nc2cc(OC)c(OC)cc21 (stereo unspecified)	0	0	0	0	0
CC(Oc1ccccc1)C(=O)NC1C(=O)N2C(C(=O)O)C(C)(C)S[C@@H]12 (stereo partly specified)	0	0	-	0	0
O=C(c1ccccc1)N1CCN(C(=O)c2ccccc2)CC1	0	0	0	0	0
CSc1nc(/C=C2\C=Nc3ccccc32)c(O)n1C	0	0	0	35.5µM	0
CCCn1cc(S(=O)(=O)c2ccc(CC)cc2)c(=O)c2cc(F)c(N3CCN(C)CC3)cc21	-	0	-	-	-
CCc1ccc(S(=O)(=O)c2cn(CC)c3cc(N4CCCCC4)c(F)cc3c2=O)cc1	-	0	-	-	-
O=C(Cn1cccc1)NCc1cccs1	0	0	0	20µM	0
Cc1nn(-c2ccccc2)c(N)c1-c1ccccc1	0	0	-	-	-
SMILES	ALDH1A1 block	LMNA splice mod	PNC assembly inh	HPGD block	ALOX12 inhib
COc1cccc(C(=O)Nc2cc(-c3ccccc3)nn2-c2ccccc2)c1	-	0	-	-	-
O=C(CCl)NC1CCCc2ccccc21 (stereo unspecified)	3.2µM	-	-	-	-
Clc1ccc(OCc2nnc(SCc3nnc(-c4ccccc4)o3)o2)c(Cl)c1	?	?	?	7.94µM	0
O=C(NNC1OC(CO)C(O)C(O)C1O)c1cccc(Br)c1 (stereo unspecified)	11µM	?	-	-	-
Oc1ccc(N2CCN(c3ncnc4sc(-c5ccccc5)cc34)CC2)cc1	25µM	-	-	-	-
O=C1C2C(C(=O)N1/N=C/c1ccc(N3CCCCC3)o1)C1C=CC2C12CC2 (stereo unspecified)	8.91µM	0	0	0	0
COC(=O)c1ccccc1NC(=O)C(=O)NCC1CCCO1 (stereo unspecified)	?	0	0	0	0
Cc1ccc(-n2c(Cc3cccn3C)nnc2SCC(=O)Nc2nnc(C)s2)cc1	0	0	0	0	0
Cc1ccc(CCNC(=O)Cn2c(-c3cccs3)cc3ccccc32)cc1	-	0	-	-	-
N#CC(C#N)=C1C=CC=CN1/C(=C\c1ccccc1)C(=O)c1cccs1	?	?	0	?	0
Fc1ccccc1CSc1ncn[nH]1	0	0	-100.0	0	0
O=C(CSc1nc2ccccc2c(=O)n1-c1ccccc1F)Nc1ccc2c(c1)CCC2	0	0	0	0	0
Cc1cccc(C(c2sc3nc(-c4ccco4)nn3c2O)N2CCOCC2)c1 (stereo unspecified)	-	0	-	-	-
COC(=O)c1ccc(C(NC(=O)OCc2ccccc2)/C(=C/[C@@H](C)C(=O)NCc2ccc(-c3ccccc3)cc2)c2cccnc2)cc1 (stereo partly specified)	0	-	-	0	0
COc1ccc(C(CCN(Cc2ccc(OC)c(OC)c2)C(C)=O)c2ccccc2)cc1 (stereo unspecified)	?	0	0	-	0
COc1ccccc1CNc1nccn(-c2ccccc2)c1=O	-	0	-	-	-
Cc1c(C(=O)Nc2ccccc2Cl)oc2ccc(S(=O)(=O)N3CCCCC3)cc12	-	0	-	-	-
CCOC(=O)C1C(=O)C=C(c2ccc(C)cc2)CC1c1ccccc1 (stereo unspecified)	0	?	-	-	-
N#Cc1c(-c2ccccc2)nc(-c2ccncc2)[nH]c1=O	0	?	-	-	-
O=C(CSC1=NCCS1)Nc1cccc2ccccc12	?	0	0	14.1µM	0
CC(C)NC(=O)CSc1nc2ccccc2n1CC(=O)N(C(C)C)C(C)C	0	0	-	-	-
COC(=O)c1c(NC(C)=O)sc(C)c1C	0	0[9.22 µM]	-	-	-
CC1CCc2c(sc(NC(=O)CN3CCN(C(=O)c4ccco4)CC3)c2C#N)C1 (stereo unspecified)	?	?	-117	0	0
CN1C(=S)N(c2ccccc2)C(=O)/C1=C/c1ccco1	13µM	0	?	0	0
Cc1ccc(-c2cc(C(=O)Oc3ccc(C#N)cc3)no2)cc1	-	0	-	-	-
N#Cc1cn(Cc2cccc(Cl)c2)c2ccccc12	?	0	-103	0	0
O=C(O)Cc1c[nH]c2ccc(O)cc12	?	?	-	22µM	0
